High-throughput results deposited in PubChem by National Center for Advancing Translational Sciences (NCATS).
Shiga inhibitor: inhibitors of Shiga toxin in Vero cells; Vero cells, Shiga toxin protein synthesis inhibition reporter; inhibition, % at 38.7 µM; hit rate 9.2% among 290,000; AID 2315; in the data active = inhibition mostly above about 28%, no sharp cut-off; inactive = mostly below about 43%
Cycloheximide cs: affects cycloheximide protein synthesis inhibition readout, counter-screen | cell reporter, cycloheximide protein synthesis inhibition counterscreen | hit rate 12% among 300,000 | max response, %; in the data active = max response mostly above about 13%, no sharp cut-off; inactive = mostly below about 14%; note: read at 38.3 µM for the half of the compounds with a filed dose
LASV entry inh: inhibitors of Lassa virus binding or cell entry; Lassa virus pseudotype entry inhibition, cell reporter; Potency, µM (doses to about 37.9 µM), actives largely listed as inhibitors; hit rate 1.2% among 300,000; AID 540256; calls by dose curve; tested in HEK293 cells; note: nearly all actives have a fitted effect of over 50% in size
Pf growth 96h: inhibits malaria parasite growth, 96 h; P. falciparum luciferase reporter growth, 96 h; Potency, µM (highest dose often 28.7 µM), hits mostly inhibitors; hit rate 6.9% among 320,000
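Two-generation exposure (96 h) targets delayed-death phenotype. Reporter parasites carrying integrated firefly luciferase, in red cells at 2% hematocrit and 0.05% parasitemia final, kept at 37 C, 5% CO2; luminescence loss indicates inhibition.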
Pf growth 48h: P. falciparum growth inhibition at 48 hours (one generation); P. falciparum luciferase growth in erythrocytes, 48 h; hit rate 5.9% among 310,000; Potency, µM (highest dose often 28.7 µM), most hits filed as inhibitors
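Luminescence readout; reporter = integrated firefly luciferase in P. falciparum. RBC culture at 2% hematocrit, 0.1% parasitemia final, 37 C/5% CO2; decreased signal taken as growth inhibition.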
MARV entry inh: Marburg virus entry inhibition; Marburg virus pseudotyped entry inhibition, cell reporter; hit rate 1.8% among 300,000; Potency, µM (highest dose often 37.8 µM), usual class: inhibitors; calls by dose curve; tested in HEK293 cells
Of the large screens only hits and unclear results are named; the others gave an inactive call. Shown are actives, neighbours in structure and some others; about 19% of the full set was active somewhere. Unless noted, calls come from the whole dose curve; as a rule, active = well fitted inhibition curve with a large enough effect; inconclusive = small, poorly fitted or top-dose-only effect, or another doubt; inactive = no such curve, though single readings can be large or run the other way.

COc1cccc(C(=O)NNC(=O)CCC(=O)O)c1	none (no result: LASV entry inh, MARV entry inh)
Cc1cc(C)c(N(CC(=O)NC(C)(C)C)C(=O)CNC(=O)c2cccs2)c(C)c1	Pf growth 48h inconclusive
Cc1sc2ccccc2[n+]1CC(=O)O	Pf growth 96h inconclusive, Pf growth 48h inconclusive
CCOc1ccccc1OCCCCn1c(-c2ccc(Cl)cc2)nc2ccccc2c1=O	none (no result: Shiga inhibitor, Cycloheximide cs, Pf growth 96h, Pf growth 48h)
Cc1nnc(NC(=O)c2ccc(-c3cccc(C(F)(F)F)c3)o2)s1	none (no result: Pf growth 96h)
O=C(NCc1cccnc1)NC1CCCCC1	MARV entry inh inconclusive
CC(=O)Nc1ccc2[nH]c(C)cc(=O)c2c1	none (no result: Pf growth 48h)
O=C(N/N=C/c1ccccc1C(F)(F)F)c1ccc(O)cc1	Shiga inhibitor 69, Cycloheximide cs 26, MARV entry inh inconclusive
CCC(C)C(NC=C1C(=O)OC(C)(C)OC1=O)C(=O)O (centres undefined)	MARV entry inh inconclusive (no result: Pf growth 96h)
Cc1cc(-c2ccccc2)nc(N(C)NC(=O)C2CC2)c1S(C)(=O)=O	none
O=C(O)c1c2c(nc3ccc(S(=O)(=O)N4CCC(C(=O)N5CCCCC5)CC4)cc13)CCCC2	none (no result: LASV entry inh, Pf growth 48h)
O=C(c1ccc(Cl)cc1)c1cc(-c2ccccn2)c(N2CCOCC2)s1	Pf growth 96h inconclusive, Pf growth 48h inconclusive
O=C(NCc1ccccc1CN1CCCC1)c1ccc(Cl)c(S(=O)(=O)N2CCCC2)c1	Pf growth 96h 12µM, Pf growth 48h 13µM, MARV entry inh inconclusive (no result: Shiga inhibitor, Cycloheximide cs)
CC1CCN(C(=O)CSc2nnc(-c3cc4ccccc4cc3O)n2Cc2ccco2)CC1	Pf growth 48h 12µM, MARV entry inh inconclusive
COc1ccccc1C(=O)C1CCCN(C(=O)CN2CCCCC2=O)C1 (centres undefined)	Cycloheximide cs 19, Pf growth 96h inconclusive
O=C(OCC1CCCN2CCCCC12)c1ccc2c(c1)OCO2 (centres undefined)	none
COc1ccc(CNC(=O)c2cc3c(s2)CS(=O)C3)cc1 (centres undefined)	Pf growth 96h inconclusive (no result: LASV entry inh, Pf growth 48h, MARV entry inh)
CSCCC(NS(=O)(=O)c1cccc(C(F)(F)F)c1)C(=O)Nc1ccccc1N1CCCC1 (centres undefined)	LASV entry inh inconclusive, Pf growth 96h 15µM, Pf growth 48h inconclusive, MARV entry inh inconclusive (no result: Shiga inhibitor, Cycloheximide cs)
CC1=CC(=C2C(=O)c3ccccc3C2=O)C=C(C)O1	Cycloheximide cs 11.3
N#CC1=C(N)OC2=C(CCC/C2=C/c2ccoc2)C1c1ccoc1 (centres undefined)	none (no result: LASV entry inh, MARV entry inh)
COC(=O)c1ccc(OCCOc2ccccc2C)cc1	Cycloheximide cs 12, Pf growth 96h 1.3µM
Cc1ccc2nc(Cl)c3cc(C(=O)N(C)C4CCCCC4)sc3c2c1	none (no result: Shiga inhibitor, Cycloheximide cs, Pf growth 96h, Pf growth 48h)
COc1cc(O)c(C(CC(=O)N2CCN(c3ccccc3)CC2)c2ccc(N(C)C)cc2)c(OC)c1 (centres undefined)	Pf growth 96h 12µM, Pf growth 48h inconclusive (no result: LASV entry inh, MARV entry inh)
CC1CCN(C(=O)COc2ccc(S(=O)(=O)N3CCCC3)cc2)CC1	none
CSc1ccc(CN(C)C(=O)CSCC(=O)Nc2cc(C)on2)cc1	Pf growth 48h inconclusive, MARV entry inh inconclusive
Cc1ccc(NC2c3ncccc3C(=O)N2c2ccccc2C)cc1C (centres undefined)	Shiga inhibitor 72, Cycloheximide cs 22, MARV entry inh inconclusive
C/C(=N\NC(=O)c1ccco1)c1cc2ccccc2o1	Shiga inhibitor 95.4, Cycloheximide cs 57.7
COC(=O)c1sccc1NC(=S)N(C)C1CCCCC1	Pf growth 96h inconclusive, Pf growth 48h 9.3µM (no result: LASV entry inh, MARV entry inh)
CCSc1nnc(NC(=O)c2csc3c2CCC(C)C3)s1 (centres undefined)	none (no result: Pf growth 96h)
Cc1cc(C)nc(NC(=O)c2ccc3c(c2)OCO3)c1	Shiga inhibitor 85, Cycloheximide cs 46, Pf growth 96h inconclusive (no result: LASV entry inh, MARV entry inh)
COc1ccc(C2C=C(c3ccc(Br)cc3)Nc3nnnn32)c(OC)c1 (centres undefined)	Shiga inhibitor 66, Cycloheximide cs 33 (no result: Pf growth 96h, Pf growth 48h, MARV entry inh)
C#CCOCCOCCOCCNc1nc(N2CCN(C(=O)[C@H](Cc3ccc(O)cc3)n3cc([C@@H](N)C(C)CC)nn3)CC2)nc(N2CCN(C(=O)[C@H](Cc3cc4ccccc4[nH]3)n3cc([C@@H](N)C(C)CC)nn3)CC2)n1 (some centres undefined)	Pf growth 96h inconclusive, Pf growth 48h inconclusive (no result: LASV entry inh, MARV entry inh)
O=C(NCC(c1cccnc1)N1CCN(c2ccc(F)cc2)CC1)C1CCCCC1 (centres undefined)	Pf growth 48h inconclusive
O=C(/C=C/c1cccc(F)c1)N1CCc2ccccc21	Shiga inhibitor 102, Cycloheximide cs 65, LASV entry inh inconclusive, MARV entry inh inconclusive
O=C(NCc1ccc(F)cc1)c1cnn2ccccc12	Cycloheximide cs 30 (no result: LASV entry inh, Pf growth 48h, MARV entry inh)
CC(C)c1ccc2oc(=O)cc(CN3CCN(c4ccccc4)CC3)c2c1	LASV entry inh inconclusive, Pf growth 96h inconclusive, Pf growth 48h 13µM, MARV entry inh inconclusive
CCOc1ccc(C(=O)Nc2ccccc2N2CCN(C(=O)c3ccccc3)CC2)cc1[N+](=O)[O-]	LASV entry inh inconclusive, Pf growth 96h 1.7µM, Pf growth 48h 1.3µM
O=C(NN/C(=N/S(=O)(=O)c1ccc(Cl)cc1)c1ccccc1)c1ccc(O)cc1	Shiga inhibitor 56, Cycloheximide cs 67, LASV entry inh inconclusive, MARV entry inh 20µM
Cc1c(N(C)C)nc2ccccc2c1N	none
CC1C(O)=C(c2nc3ccccc3[nH]2)C(=N)N1c1ccccc1 (centres undefined)	Shiga inhibitor 128.1, Cycloheximide cs 24.2, MARV entry inh inconclusive
CCN1C(=O)[C@H]2[C@@H](c3ccc(-c4ccccc4)cc3)N3CCC[C@@]3(C(=O)OC)[C@H]2C1=O	Pf growth 96h 13µM, Pf growth 48h 4.7µM (no result: Shiga inhibitor, Cycloheximide cs, LASV entry inh, MARV entry inh)
Cc1ccc(C(=O)C2CN3CCC2CC3)cc1 (centres undefined)	none
CCOC(=O)CCc1c(C)nc2cc(-c3ccc(Cl)cc3)[nH]n2c1=O	Pf growth 48h inconclusive (no result: Pf growth 96h)
CCC(C)NCCCOc1cc(Cl)ccc1Cl (centres undefined)	LASV entry inh inconclusive, MARV entry inh inconclusive (no result: Pf growth 48h)
C[C@]12CC[C@@H]3c4ccc(OC(=O)N(CCCl)CCCl)cc4CC[C@H]3[C@@H]1CC[C@@H]2O	MARV entry inh inconclusive (no result: Shiga inhibitor, Cycloheximide cs)
Cc1ccc(NC(=O)CCn2c(=O)[nH]c3ccsc3c2=O)cc1	Pf growth 96h inconclusive
CC1CCCCN1S(=O)(=O)c1ccc(C(=O)Nc2ccccc2-c2nc3ccccc3s2)cc1 (centres undefined)	MARV entry inh inconclusive
O=C(Cc1ncc(C(F)(F)F)cc1Cl)NCc1cccnc1	none (no result: LASV entry inh, MARV entry inh)
O=C(c1nn(-c2ccccc2)c(=O)c2ccccc12)N1CCN(c2ccccn2)CC1	Pf growth 96h inconclusive, MARV entry inh inconclusive
CC1CN(CCC(=O)Nc2ccc3c(c2)OCO3)CC(C)O1 (centres undefined)	none
O=C(c1cccs1)c1coc2ccc(O)c(CN3CCOCC3)c12	MARV entry inh inconclusive
C/C(=N\NC(=O)CN(c1ccc(C)cc1)S(C)(=O)=O)c1cccs1	Pf growth 96h inconclusive, MARV entry inh inconclusive
CC1=Nc2cc(Cl)ccc2Oc2ccccc21	Pf growth 96h 2.08µM
